From PubChem BioAssay AID504333 (National Center for Advancing Translational Sciences (NCATS), 2011) come the findings set out here.

Structures are written as SMILES. Among all 360,000 compounds or so, about 16,000 (4.4%) were called active. Not shown: some 9% with an inconclusive outcome. Many of the other results were omitted from the sample, so actives are more common in it than they were. Unmarked numbers belong to inactive results. The call rests on the fitted dose curve; in most records, active means well fitted inhibition curve with a large enough effect; inconclusive means small, poorly fitted or top-dose-only effect; inactive means no such curve, though single readings can be large or run the other way.
On the % scale 0 is the no-effect control and ±100 the full control effect; potency means the concentration at half of the fitted maximal effect.

Chain of Bromodomain adjacent to zinc finger domain protein 2B (Homo sapiens) (Q9UIF8 whole entry, looked up, the tested form may be a part): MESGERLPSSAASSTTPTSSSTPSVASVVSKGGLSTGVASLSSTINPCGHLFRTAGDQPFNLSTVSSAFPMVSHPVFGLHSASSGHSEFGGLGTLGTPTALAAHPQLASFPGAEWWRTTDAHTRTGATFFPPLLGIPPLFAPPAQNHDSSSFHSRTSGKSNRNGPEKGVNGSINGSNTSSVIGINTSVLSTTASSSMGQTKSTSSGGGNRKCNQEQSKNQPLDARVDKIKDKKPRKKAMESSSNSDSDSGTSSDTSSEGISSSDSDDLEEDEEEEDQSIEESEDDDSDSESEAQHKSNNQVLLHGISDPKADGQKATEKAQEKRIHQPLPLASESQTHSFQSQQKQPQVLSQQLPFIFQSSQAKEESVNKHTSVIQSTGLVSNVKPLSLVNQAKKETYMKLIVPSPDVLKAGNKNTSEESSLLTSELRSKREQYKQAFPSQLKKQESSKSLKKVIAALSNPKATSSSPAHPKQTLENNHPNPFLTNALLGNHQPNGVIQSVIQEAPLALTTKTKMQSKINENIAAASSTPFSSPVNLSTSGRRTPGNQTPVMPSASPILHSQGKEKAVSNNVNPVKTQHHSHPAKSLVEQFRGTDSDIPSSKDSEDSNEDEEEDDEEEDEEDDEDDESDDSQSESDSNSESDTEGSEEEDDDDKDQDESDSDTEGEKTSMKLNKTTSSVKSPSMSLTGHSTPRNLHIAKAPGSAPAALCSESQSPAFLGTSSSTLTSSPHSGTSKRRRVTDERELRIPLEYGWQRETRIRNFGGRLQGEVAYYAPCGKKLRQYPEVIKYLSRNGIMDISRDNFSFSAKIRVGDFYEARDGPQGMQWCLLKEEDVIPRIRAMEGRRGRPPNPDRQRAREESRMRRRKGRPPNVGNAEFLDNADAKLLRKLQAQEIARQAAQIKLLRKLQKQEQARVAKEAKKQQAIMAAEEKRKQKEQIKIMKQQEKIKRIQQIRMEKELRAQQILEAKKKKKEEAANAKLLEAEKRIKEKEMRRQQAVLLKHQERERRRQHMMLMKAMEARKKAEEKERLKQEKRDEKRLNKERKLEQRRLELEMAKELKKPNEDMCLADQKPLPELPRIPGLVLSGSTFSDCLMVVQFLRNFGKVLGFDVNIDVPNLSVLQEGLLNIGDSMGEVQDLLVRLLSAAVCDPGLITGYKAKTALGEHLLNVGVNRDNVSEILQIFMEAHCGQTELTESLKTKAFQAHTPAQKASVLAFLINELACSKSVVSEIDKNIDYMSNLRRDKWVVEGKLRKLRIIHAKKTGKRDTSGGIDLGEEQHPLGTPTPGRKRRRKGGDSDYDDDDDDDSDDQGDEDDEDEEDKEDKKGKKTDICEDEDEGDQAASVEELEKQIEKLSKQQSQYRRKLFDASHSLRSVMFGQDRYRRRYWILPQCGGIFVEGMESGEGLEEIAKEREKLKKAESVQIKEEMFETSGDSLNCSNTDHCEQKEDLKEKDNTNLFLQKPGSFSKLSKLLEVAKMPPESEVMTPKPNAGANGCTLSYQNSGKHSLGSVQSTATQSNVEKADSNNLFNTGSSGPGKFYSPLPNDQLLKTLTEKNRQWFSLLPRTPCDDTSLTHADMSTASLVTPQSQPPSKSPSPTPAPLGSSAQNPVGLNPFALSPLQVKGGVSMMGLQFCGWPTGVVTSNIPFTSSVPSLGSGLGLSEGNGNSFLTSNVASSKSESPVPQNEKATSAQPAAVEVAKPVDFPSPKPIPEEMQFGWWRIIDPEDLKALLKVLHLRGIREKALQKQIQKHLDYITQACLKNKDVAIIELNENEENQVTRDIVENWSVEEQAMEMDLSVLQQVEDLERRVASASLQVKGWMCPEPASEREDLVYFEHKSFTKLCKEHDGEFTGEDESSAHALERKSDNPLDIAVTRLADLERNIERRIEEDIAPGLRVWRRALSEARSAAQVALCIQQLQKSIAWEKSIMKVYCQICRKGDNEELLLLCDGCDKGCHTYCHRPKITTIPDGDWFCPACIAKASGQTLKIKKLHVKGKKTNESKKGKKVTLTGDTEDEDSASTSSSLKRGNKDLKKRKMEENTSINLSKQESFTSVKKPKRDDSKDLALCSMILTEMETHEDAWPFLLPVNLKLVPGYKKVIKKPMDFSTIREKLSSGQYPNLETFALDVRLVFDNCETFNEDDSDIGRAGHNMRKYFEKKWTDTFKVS

The target of the test is Bromodomain adjacent to zinc finger domain protein 2B (Homo sapiens) (UniProt Q9UIF8). Briefly: qHTS Assay for Inhibitors of BAZ2B. Further: nearly all actives have a fitted effect of over 60% in size. The note with it: AlphaScreen BAZ2B-H3K14Ac peptide displacement; series mostly up to 114 µM; activity change, negative = inhibition: at the top concentration. A digest of the protocol:
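AlphaScreen displacement of biotin-H3(5-23)K14Ac peptide (50 nM final) from BAZ2B (50 nM final) in PBS pH 7.4, 0.01% Tween-20; complex preformed 30 min RT, then compounds (top 110 uM) 30 min RT, beads 20 min dark.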
Background: In qHTS, concentration-response curves come from the screen itself.
Take `CC1CCN(S(=O)(=O)c2ccc3c(c2)N(CC(=O)NCCc2ccccc2)C(=O)CO3)CC1`: the “activity change, negative = inhibition” value was -21.3%.
The same measure, in the same setting: the result for `COc1cc2cc(C(=O)N/N=C/c3cccc(OC)c3OC)[nH]c2cc1OC` reads -4.94%; that for `Cc1ccc(OCC(=O)Nc2ccc(Cl)c(-c3nc4ccccc4[nH]3)c2)cc1C`, -24.8%.
Same read-out and setting: the same measure for `Cc1ccc(/C=C2/SC(=S)N(CCC(=O)NCCCN3CCOCC3)C2=O)cc1`: -37.2%.
On the same count and under the same terms, the result for `CCOc1cccc(CNC(=O)c2ccc(N3CCCC3)c(NC(=O)Nc3ccccc3CC)c2)c1` reads -11.9%; that for `Cc1cc2n(n1)C(c1cc(C(C)(C)C)c(O)cc1O)Nc1ccccc1-2` (centres undefined), -14.5%.
`CCOC(=O)c1c(NC(=O)COc2cc(C)ccc2C(C)C)sc(C)c1C`: the “activity change, negative = inhibition” value was -14.4%.
On to `CNC(=O)C(=O)N/N=C/c1ccccn1`, for which the Potency is 39.8 µM (active).
On to `COc1ccc(C(F)(F)F)cc1NC(=O)c1sc2nc(-c3cccs3)ccc2c1N`, for which the “activity change, negative = inhibition” value was 1.9%.
Still for that read-out and setting: the same measure for `CN(C(=O)CN1C(=O)/C(=C/c2ccc(Cl)cc2)SC1=S)C1CCS(=O)(=O)C1` (centres undefined): -16.7%; for `COc1ccccc1OCC(=O)O/N=C(\N)c1ccccn1`: -12.8%.
Take `COc1ccc(CNc2nc(-c3ccc(Cl)cc3)nn2C(=O)c2ccccc2)cc1`: the “activity change, negative = inhibition” value was 8.67%.
Same read-out and setting: the same measure for `Cc1cccn2c(=O)c3cc(C(=O)NC(C)c4ccccc4)c(=N)n(CCCO)c3nc12` (centres undefined): 0.391%; for `O=C(NCCCc1ccccc1)c1ccc2c(c1)sc1nc(-c3ccc(F)cc3)cn12`: -22.3%; for `S=C(NCCc1ccccc1)NCC1CCCO1` (centres undefined): 5.46%.
Still for that read-out and setting: the same measure for `COc1ccc(CNC(=O)COCc2cc(-c3cccs3)on2)cc1OC`: -0.39%.
As to `Cc1ccc(CN2CCN(/N=C/c3ccco3)CC2)c(C)c1`, the Potency is 50.1 µM (active).
Consider `COc1ccc(C)cc1Nc1nc(-c2c(C)[nH]c3ccccc23)cs1`, for which the Potency was 50.1 µM (active).
In the case of `C#CCOCCOCCOCCNc1nc(N2CCN(C(=O)CCCCCCCCCCNC(=O)[C@H]([C@@H](C)CC)n3cc(CCCCN=C(N)N)nn3)CC2)nc(N2CCN(C(=O)CCCCCCCCCCNC(=O)[C@H](CO)n3cc(CCCSC)nn3)CC2)n1`, the Potency was 50.1 µM (active).
Take `Cc1ccc(NC(=O)c2ccc3[nH]c(C)cc(=O)c3c2)c(C)c1`: the “activity change, negative = inhibition” value is 0.886%.
The same measure, in the same setting: the same measure for `CCOC(=O)C1CCCN(S(=O)(=O)c2cc(-c3cc(C)no3)ccc2OC)C1` (centres undefined): 0.155%; for `CCc1ccc2nc(N(CCCN(C)C)C(=O)c3ccc4c(c3)OCCO4)sc2c1`: 5.24%.
Still for that read-out and setting: the result for `CCn1c(C(=O)Nc2cc(Cl)ccc2C)cc2sc(Cl)cc21` reads -0.183%.
As to `c1ccc(C(c2ccccc2)N2CCN(Cc3nnnn3C3CCCCC3)CC2)cc1`, the “activity change, negative = inhibition” value is 4.36%.
On the same count and under the same terms, the same measure for `Cc1cccc(N2CCN(C(=O)c3cnc(N4CCCC4)nc3C)CC2)c1C`: -13.1%.
For the compound `Cc1cccc(C(=O)Nc2ccc(-c3nc4ccccc4s3)c(C)c2)c1`, the “activity change, negative = inhibition” value was 0.838%.
For the compound `CN(C)c1ccc(C(CNC(=O)c2ccc(F)cc2)c2c[nH]c3ccccc23)cc1` (centres undefined), the Potency was 12.6 µM (active).
Consider `Cc1ccc(N2CCN(c3ccc(C)cc3)C2c2ccccn2)cc1`, for which the Potency was 50.1 µM (active).
For `COc1ccc(-c2c(C#Cc3ccccc3)c3ccccc3n2C)cc1`, the “activity change, negative = inhibition” value was 84%.
Consider `O=C(CNC(=O)c1ccc2ccccc2c1)Nc1ncccc1O`, for which the Potency is 50.1 µM (active).
For the compound `Cc1ccc2cccc(NC(=O)c3cccc4ccccc34)c2n1`, the “activity change, negative = inhibition” value was 31.4%.
Take `CCOC(=O)c1[nH]cnc1C(=O)NC1CCCCC1`: the Potency was 50.1 µM (active).
Still for that read-out and setting: the same measure for `COCCNC(=O)Nc1ccc2nc(-c3ccco3)c(-c3ccco3)nc2c1`: 5.62 µM (active).
For `CCC1CN(S(=O)(=O)c2cc(-c3cc(C)no3)ccc2C)c2cc(C)ccc2O1` (centres undefined), the “activity change, negative = inhibition” value was 4.05%.
Still for that read-out and setting: the result for `Cc1cccc(N2CCN(C(=O)CCSCc3ccccc3F)CC2)c1C` reads 17.7%; that for `O=S(=O)(NC1CCCCC1N1CCN(c2ccccc2F)CC1)c1ccccc1` (centres undefined), -10.1% [at 57.1 µM].
The same measure, in the same setting: the same measure for `CCOC(=O)c1cc2c(=O)n3ccccc3nc2n(CC2CCCO2)c1=NC(=O)c1ccccc1Br` (centres undefined): 5.77%.
With `O=S(=O)(c1ccccc1)c1nc(-c2ccccc2F)oc1NCc1cccnc1`, the “activity change, negative = inhibition” value was -33.6%.
Still for that read-out and setting: the same measure for `COc1cc2[nH]c(=O)n(Cc3ccc(C(=O)NCc4ccc(C)cc4)cc3)c(=O)c2cc1OC`: 1.5%; for `O=C(N/N=C/c1ccccn1)C12CC3CC(CC(C3)C1)C2`: 4.49%; for `CCC(=O)Nc1c(C(=O)N2CCN(c3ccc(F)cc3)CC2)oc2ccccc12`: -0.938% [at 57.1 µM].
Consider `CSc1nnc(SCc2nc3sc(C(=O)O)c(C)c3c(=O)[nH]2)s1`, for which the Potency was 50.1 µM (active).
Consider `Cc1cccc(NC(=O)Cn2nc(-c3ccc(Cl)cc3)c3ccccc3c2=O)c1`, for which the “activity change, negative = inhibition” value is -1.81%.
The same measure, in the same setting: the same measure for `COc1ccc(S(=O)(=O)c2c(Nc3cccc(Cl)c3)sc(C(=O)c3ccccc3)c2N)cc1`: -20.4%.
Same read-out and setting: the same measure for `Cc1oc2ccc(O)c(CN3CCOCC3)c2c1C(=O)Nc1cccc(Cl)c1C`: -1.42%; for `CCC1(C)CC(=O)c2c(ccc3oc(C(=O)Nc4ccc(C(C)=O)cc4)c(C)c23)O1` (centres undefined): 0.108%.
The same measure, in the same setting: the same measure for `CCOC(=O)c1cc2c(=O)n3ccccc3nc2n(CCCOC)c1=NC(=O)C(C)(C)Oc1ccc(Cl)cc1`: 6.45%.
`COc1ccc(-c2cc(C(=O)NCc3cc(OC)c(OC)c(OC)c3)[nH]n2)cc1`: the “activity change, negative = inhibition” value is -15.3%.
With `Cc1oc2c(C)c3oc(=O)c(CC(=O)N[C@@H](CC(C)C)C(=O)N[C@@H](Cc4ccccc4)C(=O)O)c(C)c3cc2c1C`, the Potency was 35.5 µM (active).
